# FAK blocker = inhibitors of human focal adhesion kinase. inhibition, %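 (tested at 7 µM)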. Q05397. 0.84% of 97,000 active. biochemical FAK kinase activity assay. AID 727; in the data active = inhibition above about 19%;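 also: 0% = DMSO and 100% = reference compound high control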
# Pyk2 oligo antag = blocks oligomerization of human Pyk2 in cells | Q14289 | Q293 cells, Pyk2 FERM NanoBiT luminescence; stronger effect = lower value | z-score (the deposit names both 25 µM and 10 µM) | 0.83% of 99,000 active | AID 1347419;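 active = Z-score of -3 or lower, scaled per plate to the spread of control and sample wells; inactive = z-score above -3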;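 also: negative z-score means lost luminescence so less FERM oligomerization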
# CD11b adhes inh = blocks human CD11b/CD18 adhesion to fibrinogen; K562 CD11b/CD18 adhesion to fibrinogen, ATPlite luminescence; Mn2+ added to activate the integrin; inhibition, % at 10 µM; 0.54% of 93,000 active; AID 1497;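 active = primary inhibition of 50% or more at 10 µM, then 40% or more on retest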
# Mac1 fbg enh = increases human CD11b/CD18 adhesion to fibrinogen. K562 CD11b/CD18 adhesion to fibrinogen, ATPlite luminescence. AID 1499. activation, % at 10 µM. P05107+P11215. 0.07% of 93,000 active;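 active = 10 µM primary screen giving 50% or more activity, confirmed by 40% or more on retest at that dose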
# hDAT+cocaine = modulates human dopamine transporter uptake under cocaine; B-score at 10 µM; Q01959; LLC-PK1 hDAT cells, [14C]-dopamine uptake with cocaine IC80; actives deviate in either direction; 1.3% of 110,000 active;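 active = Z score or B-score, a plate-position-corrected score, falls beyond the plate's 99.7% confidence bounds, in either direction; inactive = both scores lie inside the 99.7% bounds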;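 also: scored against the spread of the other compound wells on the same plate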
# D1 mod = allosteric modulators of human D1 dopamine receptor. B-score at 10 µM. P21728. HEK293 D1, CRE-luciferase, dopamine EC30 potentiation; actives deviate in either direction. AID 641. 5.9% of 58,000 active;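 active = luminescence count or its row- and column-corrected plate score outside the 99.7% band of the plate's sample wells, on either side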
# Target sequence (P21728 whole entry, looked up): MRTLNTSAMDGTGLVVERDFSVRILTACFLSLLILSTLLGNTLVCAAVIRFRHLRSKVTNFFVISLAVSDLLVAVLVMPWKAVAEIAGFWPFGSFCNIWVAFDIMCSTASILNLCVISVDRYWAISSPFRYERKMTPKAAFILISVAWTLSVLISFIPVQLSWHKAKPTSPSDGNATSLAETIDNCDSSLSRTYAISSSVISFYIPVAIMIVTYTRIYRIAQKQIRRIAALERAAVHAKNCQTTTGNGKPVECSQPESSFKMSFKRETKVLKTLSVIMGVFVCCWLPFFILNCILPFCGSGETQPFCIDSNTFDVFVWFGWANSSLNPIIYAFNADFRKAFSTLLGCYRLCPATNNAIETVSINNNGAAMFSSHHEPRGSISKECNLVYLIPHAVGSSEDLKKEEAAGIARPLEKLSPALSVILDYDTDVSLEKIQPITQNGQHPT
# D1 mod confirm = D1 receptor (human) allosteric modulation, confirmed | HEK293 D1 CRE-luciferase, dopamine EC30 potentiation; stronger effect = higher value | shares compounds with D1 mod | 88% of 2,200 active | luminescence at 10 µM | AID 642;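 active = luminescence in either of two replicates above the same-plate mean plus 3 SD of the low-dose dopamine control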
# D1 ag no DA = secondary test of D1 modulators: activity without dopamine; shares compounds with D1 mod; HEK293 D1 CRE-luciferase, luminescence, no dopamine; stronger effect = higher value; luminescence at 10 µM; 0.8% of 1,900 active; AID 646; in the data active = luminescence above about 3900
# Isoprot counter = counter-screen for D1 modulators: isoproterenol response in HEK293 cells | shares compounds with D1 mod | HEK293 D1 CRE-luciferase, isoproterenol EC30 counter-screen | calls only at 10 µM | 63% of 2,200 active;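 active = luminescence in either replicate above plate mean of wells with a partly effective reference agonist dose plus 3 SD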;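 also: isoproterenol raises cAMP through native beta-adrenoceptor Gs so signal bypasses D1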
# Numbers without * were called inactive; i = inactive; . = no result given; + = active, no number. Only a selection was taken, and hits are over-represented in it overall.
SMILES,FAK blocker,Pyk2 oligo antag,CD11b adhes inh,Mac1 fbg enh,hDAT+cocaine,D1 mod,D1 mod confirm,D1 ag no DA,Isoprot counter
CCOc1cc(C2CC(=O)Nc3cc(C)c(C)cc32)ccc1O (configuration not stated),0,-0.52,4,16,0.16,21*,17484*,.,+
C=CCOc1nc(-c2ccncc2)nc2ccccc12,9,0.1,-4,-2,0.15,6.5*,15684*,.,+
CC(C)NC(=O)c1onc(CSc2ccc(Cl)cc2)c1C(=O)NC(C)C,.,.,.,.,2.4,.,.,.,.
O=C(c1cccc(C(=O)N2CCN(c3ncccn3)CC2)c1)N1CCN(c2ncccn2)CC1,0,2.1,.,.,.,4.2,.,.,.
CCOC(=O)C1CSc2[nH]c(=O)sc2C1c1ccccc1 (configuration not stated),2,0.53,3,0,-1,8.2*,11512*,1668,+
c1ccc(C2=Nn3c(nnc3-c3cccnc3)SC2)cc1,1,-0.26,1,-1,-0.95,4.9*,11260*,1752,i
CC(C)OC(=O)CSc1nnc(-c2cnccn2)n1-c1ccccc1,-1,1.2,.,.,0.13,5.1*,7372*,1596,i
CCOC(=O)Nc1ccc2c(c1)N(C(=O)CCN1CCOCC1)c1ccccc1S2,-2,.,-18,5,0.78,4.8*,10492*,1592,+
N#Cc1c2c(c(NCCN3CCOCC3)n3c1nc1ccccc13)CCCC2,-2,0.07,-8,-4,-1,3.5*,15848*,1800,+
CC(C)(C)NC(=O)C1Cc2ccccc2CN1C(=O)Nc1ccccc1Cl (configuration not stated),-2,0.14,.,.,-0.05,.,.,.,.
CCCn1nc(NC(=O)c2ccco2)c2cc3ccc(C)cc3nc21,.,0.27,2,10,0.74,3.2,.,.,.
CC(C)CC(=O)NCc1ccc(F)cc1,-12,0.96,.,.,-0.57,.,.,.,.
O=C(c1ccc(Br)s1)N1CCN(C/C=C/c2ccccc2)CC1,1,-0.22,43,-2,0.57,.,.,.,.
Cc1cc(OC(=O)N2CCOCC2)cc(C)c1Cl,-1,-0.63,-5,2,-0.06,0.21,.,.,.
CCCSc1nc2c(c(=O)n1CC)SC(C)C2 (configuration not stated),0,.,-14,-1,.,4.7*,10748*,1604,+
CC(=O)n1cc([C@@H]2C=C(C(=O)N3CCN(Cc4ccc5c(c4)OCO5)CC3)O[C@H](OCCCCO)C2)c2ccccc21,.,.,.,.,2.1,.,.,.,.
CCCCOc1ccc(/C(N)=N/O)cc1,.,-0.68,10,-1,2.4,0.58,.,.,.
CC1=Nn2c(nnc2-c2ccccc2F)SC1,-4,0.87,-3,-3,-0.62,0.73,.,.,.
Cc1nn(CC(=O)Nc2ccc(S(=O)(=O)N(C)C)cc2)c(C)c1[N+](=O)[O-],.,.,-5,1,.,.,.,.,.
COC(=O)c1ccccc1NC(=O)N1CCN(C(=O)c2ccco2)CC1,.,0.35,.,.,.,-0.036,.,.,.
C/C=C1\COC(C(=O)NCCCN2CCCC2=O)(C(F)(F)F)C=C1C=C(C)C (configuration not stated),.,.,.,.,0.6,.,.,.,.
c1ccc2c(c1)CCN(c1nc3ccccc3n3cnnc13)C2,-5,.,6,4,2.2,7.9*,13016*,1668,+
N/C(=N/O)c1nc(N2CCCC2)nc(N(c2ccccc2)c2ccccc2)n1,4,-0.83,-50,1,-2.3,7.2*,13376*,1828,+
CCOC(=O)N1CCC(N2Cc3cccc(C(=O)NCc4ccccc4OC)c3C2=O)CC1,.,-0.33,.,.,2,4.9*,7800,1720,i
Cc1cc2ccccc2c(=O)n1CC(=O)NCC(=O)N1CCN(c2ccccc2F)CC1,3,0.14,-9,-1,-0.24,3.4*,7784,1604,i
SMILES,FAK blocker,Pyk2 oligo antag,CD11b adhes inh,Mac1 fbg enh,hDAT+cocaine,D1 mod,D1 mod confirm,D1 ag no DA,Isoprot counter
COC(=O)c1ccc(CSc2ncnc3ccccc23)o1,9,.,7,4,-1,4.5*,9672*,.,+
c1ccc2c(c1)N1CCN=C1N2CCN1CCCCC1,-3,0.3,-10,0,0.69,1,.,.,.
CC1(C)CC(=O)C2=C(C1)OC(N)=C(C#N)C2CCc1ccccc1 (configuration not stated),2,-0.23,.,.,0.76,8.9*,20388*,1576,+
CCOc1cc(CNc2ncnc3nc[nH]c23)ccc1OC,.,.,6,0,0.93,.,.,.,.
Cc1ccccc1OCCn1nc(C(=O)O)c2ccccc2c1=O,1,0.68,-5,3,0.57,3.9*,7632*,1464,+
CCOC(=O)C(NC(=O)NCc1ccccc1OC)(OCC)C(F)(F)F (configuration not stated),.,.,1,0,.,.,.,.,.
CCC(C)Sc1nc2c(c(=O)[nH]c(=O)n2C)n1Cc1ccc(Cl)cc1 (configuration not stated),.,-1,1,1,0.26,0.03,.,.,.
O=C(CCNS(=O)(=O)c1cccs1)N1CCc2ccccc2C1,1,0.53,.,.,0.4,3.4*,4796,.,+
O=C1CC(c2cccs2)c2cc3c(cc2N1)OCO3 (configuration not stated),4,0.21,.,.,0.15,0.023,.,.,.
N#Cc1c(N)nc(SCc2ccncc2)c(C#N)c1-c1cccs1,.,-3.9*,-9,2,-0.006,6.5*,8108*,1716,+
Cc1cc(C)cc(N(CC(=O)N2CCN(Cc3ccccc3)CC2)S(=O)(=O)c2c(C)noc2C)c1,3,.,-10,-2,-0.99,-0.22,.,.,.
COc1ccc(-c2cc(C(F)(F)F)nc(SCC(=O)NCc3ccco3)n2)cc1OC,-1,-0.3,.,.,-1,13*,18992*,1868,+
CCOc1ccc(-c2nnn(CC(=O)c3ccc4c(c3)OCCO4)n2)cc1OCC,-3,0.23,9,-4,-1.2,9.3*,18056*,1596,+
COc1ccc(-c2nnc3n2N=C(C)CS3)cc1OC,-3,0.99,-4,-5,-0.85,-2,.,.,.
O=C(O)CCCCCNC(=O)CCn1cnc2ccccc2c1=O,2,1,1,-3,-0.11,0.63,.,.,.
O=C(NCc1cccc(C(F)(F)F)c1)C1CC(c2c(Cl)cccc2Cl)=NO1 (configuration not stated),-2,.,18,-2,1,.,.,.,.
CC(OC(=O)c1ccncc1)C(=O)Nc1cc(S(=O)(=O)N2CCCCC2)ccc1Cl (configuration not stated),.,.,4,2,.,.,.,.,.
CC(C)c1nc2sc3c(SCC(=O)NCc4ccco4)ncnc3c2c2c1CCC2,.,0.32,-14,73,0.083,14*,17912*,.,i

# Screens deposited in PubChem by several laboratories.
